From PubChem BioAssay AID2291 (The Scripps Research Institute Molecular Screening Center, 2010)
Hit rate of the full screen: of about 16,000 compounds, about 75 (0.5%) were called active. Many of the other results were omitted from the sample, so actives are more common in it than they were. A number with no mark means an inactive call. No stated cut-off is given here; in the data, active means inhibition above about 30%; inactive means the rest.

The compounds below were run against Protein phosphatase methylesterase 1 (Homo sapiens) (UniProt Q9Y570) (assay: inhibitors of human PME-1 in Maybridge library (AID 2291)). Conditions: recombinant PME-1, FP-Rh probe fluorescence polarization; at 9 µM; active compounds read high.
Sequence of Protein phosphatase methylesterase 1 (Homo sapiens) (Q9Y570 whole entry, looked up): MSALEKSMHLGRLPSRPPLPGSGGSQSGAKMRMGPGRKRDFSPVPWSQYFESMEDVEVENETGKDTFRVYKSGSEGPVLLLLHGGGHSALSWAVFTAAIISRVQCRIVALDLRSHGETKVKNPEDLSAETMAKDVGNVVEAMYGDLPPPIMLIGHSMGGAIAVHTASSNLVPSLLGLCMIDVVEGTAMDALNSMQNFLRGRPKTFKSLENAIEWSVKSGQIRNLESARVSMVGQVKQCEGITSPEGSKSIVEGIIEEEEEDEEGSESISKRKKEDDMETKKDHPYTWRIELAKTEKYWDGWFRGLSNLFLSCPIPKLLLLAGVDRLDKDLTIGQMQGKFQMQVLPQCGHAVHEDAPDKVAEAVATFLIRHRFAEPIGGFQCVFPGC

**Q.** With O=C(O)/C=C/C(=O)Nc1ccc(NC(=O)c2ccccc2O)cc1 as the compound, how does the inhibition read?
**A.** -5.93%

**Q.** For O=S(=O)(c1ccccc1)c1cc(C(F)(F)F)cc(C(F)(F)F)c1, which inhibition is on record?
**A.** -0.142%

**Q.** NC(=O)c1c(C(F)(F)F)cc(C(F)(F)F)cc1C(F)(F)F was tested. Which inhibition did it give?
**A.** -0.0338%

**Q.** CC(C)(C)c1ccc(NC(=O)c2ccco2)c(NC(=O)C(Cl)(Cl)Cl)c1 was tested. Which inhibition did it give?
**A.** 2.58%

**Q.** How did the inhibition turn out when CC(C)(C)c1cc(C(=O)N/N=C/c2ccc([N+](=O)[O-])s2)n[nH]1 was run?
**A.** 4.23%

**Q.** For CC(=O)N1CCc2cc(NC(=S)Nc3ccccc3Cl)ccc21, which inhibition is on record?
**A.** -0.615%

**Q.** CC1=C(C(=O)O)N2C(=O)[C@H](NC(=O)[C@@H](N)c3ccccc3)C2SC1 (stereo partly specified) was tested. Which inhibition did it give?
**A.** 0.953%

**Q.** COC(=O)c1sccc1Oc1ccc(Cl)cc1[N+](=O)[O-] was tested. Which inhibition did it give?
**A.** 2.05%

**Q.** Which inhibition does the source give for CSc1c(C#N)c(N)nc(SCC(=O)c2ccc(OC(F)F)cc2)c1C#N here?
**A.** -10.3%

**Q.** Which inhibition does the source give for Cc1cc(NCc2cccnc2)no1 here?
**A.** 1.95%

**Q.** How did the inhibition turn out when Cc1c(NC(=O)c2cccnc2)c(=O)n(-c2ccccc2)n1C was run?
**A.** 2.93%

**Q.** With CCOC(=O)/C(C#N)=C/N=C(N/N=C/c1cccs1)SC as the compound, how does the inhibition read?
**A.** -1.55%

**Q.** COc1cccc(NC(=S)NNC(=S)NC2CC3CCC2C3)c1 (stereo unspecified) was tested. Which inhibition did it give?
**A.** 5.71%

**Q.** CSc1ccc(C(F)(F)F)cc1C(=O)/C=C/N(C)C was tested. Which inhibition did it give?
**A.** -0.344%

**Q.** For CCOC(=O)CNC(=O)CCc1cc(OC)c(OC)c(OC)c1, which inhibition is on record?
**A.** 6.62%

**Q.** With CCOC(=O)Cc1csc(NC(NC(=O)OCC)(C(F)(F)F)C(F)(F)F)n1 as the compound, how does the inhibition read?
**A.** 4.35%

**Q.** With CCOC(=O)c1c(NC(=S)Nc2ccccc2)sc2c1CCN(C)C2 as the compound, how does the inhibition read?
**A.** -2.27%

**Q.** Which inhibition does the source give for CC(C)(C)C(=O)OCC(N)=S here?
**A.** -1.98%

**Q.** For CCOC(=O)c1c(-c2ccco2)csc1NC(=O)Nc1ccc(Cl)cc1, which inhibition is on record?
**A.** -41.9%

**Q.** For CCCc1c(C(=O)Nc2ccc(F)cc2)cnn1-c1ccccc1, which inhibition is on record?
**A.** 3.87%

**Q.** How did the inhibition turn out when COc1ccc(CCN=C(C)c2cc(Cl)cc(Cl)c2O)cc1OC was run?
**A.** 0.059%

**Q.** With N#C/C(=C\N1CCc2ccccc21)S(=O)(=O)c1ccc(C(F)(F)F)cn1 as the compound, how does the inhibition read?
**A.** 2.09%

**Q.** With CSc1nc(N)n(-c2ccccc2)n1 as the compound, how does the inhibition read?
**A.** 2.24%

**Q.** CCCCCCCCc1ccc(C(=O)O)cc1 was tested. Which inhibition did it give?
**A.** 1.13%

**Q.** With Cn1c(=O)c(/C(N)=N/OC(=O)c2ccccc2Cl)cn(-c2ccccc2)c1=O as the compound, how does the inhibition read?
**A.** -0.69%

**Q.** Cn1cc(Br)c(-c2cccc(NC(=O)c3ccccc3Cl)c2)n1 was tested. Which inhibition did it give?
**A.** 5.94%

**Q.** CS(=O)(=NC(=O)c1cc2ccccc2o1)c1ccc(Cl)cc1 (stereo unspecified) was tested. Which inhibition did it give?
**A.** 4.96%

**Q.** For O=C1c2ccc3c4c(ccc(c24)C(=O)N1c1ccccc1)C(=O)N(c1ccccc1)C3=O, which inhibition is on record?
**A.** 5.87%

**Q.** For CCCC1NC(=O)NC(C)=C1C(=O)OCC (stereo unspecified), which inhibition is on record?
**A.** -4.5%

**Q.** CCCCc1c(COC)nc(-c2ccc(Cl)cc2)[nH]c1=O was tested. Which inhibition did it give?
**A.** 2.14%

**Q.** CCCN(CCC)S(=O)(=O)c1ccc(C(=O)O/N=C(\C)c2ccccc2O)cc1 was tested. Which inhibition did it give?
**A.** 0.391%

**Q.** For O=C(Nc1ccc(OCc2ccccc2)cc1)OCC1CN(Cc2ccccc2)CCO1 (stereo unspecified), which inhibition is on record?
**A.** 5.09%

**Q.** COc1ccc(NC(=O)C2CC(C)=C(C)CC2C(=O)O)c(N2CCOCC2)n1 (stereo unspecified) was tested. Which inhibition did it give?
**A.** 1.52%

**Q.** How did the inhibition turn out when COc1ccc(-c2csc(-c3cc(C)on3)n2)cc1 was run?
**A.** 9.36%

**Q.** With N#C/C(=C\c1ccsc1Sc1ccc(Cl)cc1)S(=O)(=O)c1ccc(Cl)cc1 as the compound, how does the inhibition read?
**A.** -9.13%

**Q.** Which inhibition does the source give for CC1(C)C=Cc2cc(-c3noc(-c4ccccc4)n3)ccc2O1 here?
**A.** -23.5%

**Q.** OCCNC(=S)Nc1ccccc1-c1ccccc1 was tested. Which inhibition did it give?
**A.** 0.487%

**Q.** For CCCCc1ccc(-n2c(-c3ccc(F)cc3)coc2=O)cc1, which inhibition is on record?
**A.** 2.07%

**Q.** For COC(=O)c1ccccc1N(C)C(=O)c1cc(OC)c(OC)c(OC)c1, which inhibition is on record?
**A.** 0.643%

**Q.** How did the inhibition turn out when Cn1/c(=N\N=C2CCCCC2)sc2ccccc21 was run?
**A.** 24.3%

**Q.** With Cn1c(S(=O)(=O)O)nc2ccccc21 as the compound, how does the inhibition read?
**A.** 3.94%

**Q.** For FC(F)(F)C1=CC=NCCN1, which inhibition is on record?
**A.** 10.1%

**Q.** How did the inhibition turn out when O=[N+]([O-])c1ccc(N2CCC2)cc1 was run?
**A.** 0.196%

**Q.** OC(COc1ccc(Cl)c(Cl)c1)CN1CCC(Nc2nccc(C(F)(F)F)n2)CC1 (stereo unspecified) was tested. Which inhibition did it give?
**A.** -0.258%

**Q.** How did the inhibition turn out when O=C(Oc1ccccc1N1CCCCC1)c1sc2ccccc2c1Cl was run?
**A.** -0.751%

**Q.** O=C1C(Cl)=C(Oc2cc(Cl)c(Cl)cc2Cl)C(=O)c2ccccc21 was tested. Which inhibition did it give?
**A.** 33.4% (active)

**Q.** For Cc1nc2ccccn2c1C(=O)N/N=C/c1cn(-c2ccccc2)nc1-c1cccs1, which inhibition is on record?
**A.** 1.07%

**Q.** O=C(Cc1cccc2ccccc12)NNC(=O)Nc1ccc(Cl)cc1 was tested. Which inhibition did it give?
**A.** -12.8%

**Q.** Which inhibition does the source give for N#Cc1cccnc1NNC(=O)c1ccccc1C(=O)O here?
**A.** -1.06%

**Q.** How did the inhibition turn out when Cc1nc2cc3c(cc2s1)OCO3 was run?
**A.** -0.92%

**Q.** Cc1ccc2oc(=O)n(CC/C(N)=N/OC(=O)c3ccc(C(F)(F)F)nc3C)c2c1 was tested. Which inhibition did it give?
**A.** 4.33%

**Q.** COc1cccc(/C=N/NC(=S)Nc2cc(C(F)(F)F)cc(C(F)(F)F)c2)c1O was tested. Which inhibition did it give?
**A.** 5.97%

**Q.** How did the inhibition turn out when Cc1ccc2oc(-c3cccs3)nc2c1 was run?
**A.** 2.37%

**Q.** Which inhibition does the source give for OCCNc1nc2ccccc2[nH]1 here?
**A.** -2.41%

**Q.** For COc1cccc(C(=O)c2sc3nsc(SCc4ccc(F)cc4)c3c2N)c1, which inhibition is on record?
**A.** -5.96%

**Q.** For COc1ccccc1NC(=O)c1ccc(C#Cc2ccccc2)o1, which inhibition is on record?
**A.** -10.2%

**Q.** Which inhibition does the source give for Cc1ccc(S(=O)(=O)NC(=O)NCCSCc2ccco2)cc1 here?
**A.** 5.18%

**Q.** Which inhibition does the source give for CCOC(=O)c1cc(C)nc(Sc2ccccc2NC(=O)Nc2ccc(Cl)cc2)c1C#N here?
**A.** 25.2%

**Q.** For CCCCC#Cc1cncc(C(=O)NNC(=O)Nc2ccc(Cl)cc2)c1, which inhibition is on record?
**A.** 2.26%

**Q.** How did the inhibition turn out when O=S(=O)(c1ccc2c(c1)OCCO2)N1CCN(c2ccc(C(F)(F)F)cn2)CC1 was run?
**A.** 27.1%

**Q.** For FC(F)(F)c1cccc(-n2c(-c3ccncc3)n[nH]c2=S)c1, which inhibition is on record?
**A.** -4.3%

**Q.** How did the inhibition turn out when N#CC(Cc1ccccc1)Sc1ccccc1 (stereo unspecified) was run?
**A.** 3.19%

**Q.** Cc1cc2nsnc2cc1Cl was tested. Which inhibition did it give?
**A.** 0.257%

**Q.** How did the inhibition turn out when CCOC(=O)NN(C(=O)OCC)c1c(C)c(C)c(C)c(C)c1C was run?
**A.** -1.33%

**Q.** CCCCOC(=O)c1ccc(-c2ccccn2)s1 was tested. Which inhibition did it give?
**A.** 5.14%

**Q.** How did the inhibition turn out when NC(=O)c1ccc(-c2csnn2)cc1 was run?
**A.** 4.57%
